The values below come from PubChem BioAssay.

Experiment [1] can be described thus: antimalarial activity against Dd2 strain (AID 2302;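 active means growth inhibition above 50% at the single 2 µM test dose, taken to imply half-maximal potency below 2 µM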;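 further: 0% = DMSO untreated growth and 100% = chloroquine plus artemisinin killed control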). The note with it: P. falciparum Dd2 in RBCs, LDH growth readout, 72 h; at 2 µM; active compounds read high.
Experiment [2] can be described thus: HepG2 cytotoxicity, primary screen, cytotoxicity control for P. falciparum antimalarial project, cell-based, ATP luminescence (AID 2303;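 active means inhibition above 50%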;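 further: 0% = DMSO wells and 100% = digitonin-killed cells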). The note with it: HepG2 viability, 24-48 h, at 10 µM, active compounds read high.
In experiment [3] the target is L-lactate dehydrogenase (Plasmodium falciparum (isolate CDC / Honduras)) (UniProt Q27743). Nature of the experiment: PfLDH activity inhibition – cell lysate, 3D7 strain, counter-screen for P. falciparum growth inhibition project (AID 2304).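 Further: 0% = vehicle and 100% = reference inhibitor.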 The settings on record: P. falciparum 3D7 crude extract, LDH APAD/NBT absorbance; at 2 µM; active compounds read high.
The nature of experiment [4]: inhibition of 3D7 malaria parasite growth – strain 3D7 (AID 2306).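 Further: 0% = DMSO wells and 100% = chloroquine plus artemisinin control wells.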 The settings on record: P. falciparum 3D7 erythrocytic growth, LDH absorbance, 72 h; at 2 µM; active compounds read high.
For experiment [5], the target named is Calcium-dependent protein kinase 1 (Plasmodium falciparum (isolate 3D7)) (UniProt P62344). In words: PfCDPK1 kinase inhibitors, biochemical, TCAMS library (AID 1159585; cut-off not given, nearly all actives have IC50 up to about 0.98 µM;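 further: inhibitors leave more ATP so luminescence rises with inhibition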). The settings on record: recombinant PfCDPK1, Kinase-Glo ATP depletion luminescence. (In general: Kinase-Glo reads ATP consumption through a luciferase reaction.)
For experiment [6], the target named is Plasmodium falciparum protein kinase 6 (PK6, PF3D7_1337100) (UniProt Q8IDW1). In words: PfPK6 kinase inhibitors, biochemical, TCAMS library (AID 1159586). The note with it: recombinant PfPK6, Kinase-Glo ATP depletion luminescence.
Experiment [7] addresses Protein kinase 7 (PK7), Plasmodium falciparum 3D7 (PF3D7_0213400) (UniProt Q7YTF7). In words: inhibition of Plasmodium PK7 catalytic activity – biochemical, TCAMS antimalarial set, Kinase-Glo luminescence (AID 1159587). The note with it: recombinant PfPK7, Kinase-Glo ATP depletion luminescence.
Experiment [8] addresses Calcium-dependent protein kinase 4 (Plasmodium falciparum (isolate 3D7)) (UniProt Q8IBS5). In words: PfCDPK4 kinase inhibitors, biochemical, TCAMS library (AID 1159588; cut-off not given, nearly all actives have IC50 up to about 0.91 µM). The settings on record: recombinant PfCDPK4, Kinase-Glo ATP depletion luminescence.

A number with no mark means an inactive call. For some of these results: Potency and affinity values are given separately. The source made the active and inactive calls. Unless noted, how the calls were made is not given here.

Protein kinase 7 (PK7), Plasmodium falciparum 3D7 (PF3D7_0213400), sequence (Q7YTF7 1-343): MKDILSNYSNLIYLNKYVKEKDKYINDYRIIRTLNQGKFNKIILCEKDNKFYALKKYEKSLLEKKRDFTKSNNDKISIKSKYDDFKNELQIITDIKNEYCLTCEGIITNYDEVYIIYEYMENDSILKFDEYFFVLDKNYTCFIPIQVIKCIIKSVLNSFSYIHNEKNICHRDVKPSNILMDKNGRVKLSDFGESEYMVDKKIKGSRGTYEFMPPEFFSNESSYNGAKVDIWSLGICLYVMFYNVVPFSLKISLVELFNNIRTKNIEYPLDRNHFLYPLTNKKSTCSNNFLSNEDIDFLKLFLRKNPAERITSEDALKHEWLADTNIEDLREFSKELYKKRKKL
L-lactate dehydrogenase (Plasmodium falciparum (isolate CDC / Honduras)), sequence (Q27743 whole entry, looked up): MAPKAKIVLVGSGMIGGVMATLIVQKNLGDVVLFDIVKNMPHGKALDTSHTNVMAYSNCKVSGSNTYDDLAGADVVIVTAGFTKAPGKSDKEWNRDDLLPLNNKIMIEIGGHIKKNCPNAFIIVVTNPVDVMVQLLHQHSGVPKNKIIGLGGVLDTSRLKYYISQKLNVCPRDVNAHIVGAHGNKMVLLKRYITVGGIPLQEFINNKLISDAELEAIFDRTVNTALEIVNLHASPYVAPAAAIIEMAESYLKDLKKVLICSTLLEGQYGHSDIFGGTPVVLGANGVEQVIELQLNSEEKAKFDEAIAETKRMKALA
Calcium-dependent protein kinase 1 (Plasmodium falciparum (isolate 3D7)), sequence (P62344 whole entry, looked up): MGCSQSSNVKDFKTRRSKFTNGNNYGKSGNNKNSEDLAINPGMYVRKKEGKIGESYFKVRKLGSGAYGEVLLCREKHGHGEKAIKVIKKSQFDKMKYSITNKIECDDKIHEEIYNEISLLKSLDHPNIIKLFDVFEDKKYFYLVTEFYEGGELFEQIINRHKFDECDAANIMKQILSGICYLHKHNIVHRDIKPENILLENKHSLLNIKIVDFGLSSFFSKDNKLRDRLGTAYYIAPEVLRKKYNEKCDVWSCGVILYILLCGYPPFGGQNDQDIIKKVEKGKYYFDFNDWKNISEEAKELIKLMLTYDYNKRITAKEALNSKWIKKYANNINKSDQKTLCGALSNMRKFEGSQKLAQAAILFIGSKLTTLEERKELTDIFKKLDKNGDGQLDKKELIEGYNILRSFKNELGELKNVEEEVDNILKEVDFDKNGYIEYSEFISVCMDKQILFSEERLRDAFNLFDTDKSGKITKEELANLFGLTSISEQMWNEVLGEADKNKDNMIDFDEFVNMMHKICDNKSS
Plasmodium falciparum protein kinase 6 (PK6, PF3D7_1337100), sequence (Q8IDW1 1-305): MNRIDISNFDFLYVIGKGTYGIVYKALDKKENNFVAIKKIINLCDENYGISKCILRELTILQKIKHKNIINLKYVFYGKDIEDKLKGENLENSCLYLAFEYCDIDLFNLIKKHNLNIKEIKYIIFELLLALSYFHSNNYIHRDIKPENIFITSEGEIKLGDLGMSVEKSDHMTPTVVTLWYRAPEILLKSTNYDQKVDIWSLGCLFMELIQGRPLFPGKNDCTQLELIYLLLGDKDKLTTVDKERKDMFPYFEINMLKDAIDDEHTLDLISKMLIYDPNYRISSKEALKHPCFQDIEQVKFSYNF
Calcium-dependent protein kinase 4 (Plasmodium falciparum (isolate 3D7)), sequence (Q8IBS5 whole entry, looked up): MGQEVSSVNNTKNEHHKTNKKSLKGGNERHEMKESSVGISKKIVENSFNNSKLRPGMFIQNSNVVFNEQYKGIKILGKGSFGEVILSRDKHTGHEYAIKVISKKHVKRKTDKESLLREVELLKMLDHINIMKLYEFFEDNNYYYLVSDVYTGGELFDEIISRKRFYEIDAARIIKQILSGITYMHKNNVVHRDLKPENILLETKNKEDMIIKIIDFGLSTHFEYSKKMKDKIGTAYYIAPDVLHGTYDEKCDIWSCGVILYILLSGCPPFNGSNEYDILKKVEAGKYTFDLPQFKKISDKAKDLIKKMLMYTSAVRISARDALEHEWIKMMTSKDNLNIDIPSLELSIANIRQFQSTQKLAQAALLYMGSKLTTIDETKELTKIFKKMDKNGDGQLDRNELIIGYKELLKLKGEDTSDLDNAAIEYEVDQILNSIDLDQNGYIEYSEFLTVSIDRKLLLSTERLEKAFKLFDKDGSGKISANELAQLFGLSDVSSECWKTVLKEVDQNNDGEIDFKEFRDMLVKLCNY

What is called inhibition is the relative decrease from the control value, in per cent. Regarding `Cc1nc(-c2ccc(-c3ccc(C(=O)Nc4ccc(I)c(OCCN5CCCC5)c4)cc3)c(C)c2)no1`, the growth inhibition was 35% in experiment [1] and 95% (active) in experiment [4]. The inhibition in experiment [2] was 96% (active); in experiment [3] it was -1%. Further, the outcome in experiment [5], in experiment [6], in experiment [7] and in experiment [8] was inactive.
Regarding `c1ccc(-c2cc(NCCCCNc3cc(-c4ccccc4)nc4ccccc34)c3ccccc3n2)cc1`, the growth inhibition in experiment [1] was 97% (active); in experiment [4], 102% (active). Besides, the values for the inhibition in experiment [2] and in experiment [3] were 70% (active) and 0%, respectively. The outcome in experiment [5], in experiment [6], in experiment [7] and in experiment [8] was inactive.
Regarding `COc1cccc2cc(C(=O)N[C@@H](CC(C)C)C(=O)N[C@H](/C=N/N3CCCC3=O)Cc3ccccc3)oc12`, the growth inhibition in experiment [1] is 80% (active); in experiment [4], 96% (active). For the same compound, the inhibition in experiment [2] and in experiment [3] was 5% each time. Besides, the result in experiment [5], in experiment [6], in experiment [7] and in experiment [8] was inactive.
For `Cc1cc(Nc2ccncc2)n2nc(C)c(-c3ccccc3Cl)c2n1`, the growth inhibition in experiment [1] was 93% (active); in experiment [4] it was 99% (active). Also, the inhibition is 2% in experiment [2] and 4% in experiment [3]. The result in experiment [5], in experiment [6], in experiment [7] and in experiment [8] was inactive.
As for `CC(C)(C)CCN1CCC(CNC(=O)c2cc(-c3cccc(Cl)c3)cs2)C1` (stereo not given), the results for the growth inhibition in experiment [1] and in experiment [4] were 13% and 99% (active), respectively. Besides, the inhibition in experiment [2] was 50% (active); in experiment [3] it was 3%. Besides, the result in experiment [5], in experiment [6], in experiment [7] and in experiment [8] was inactive.
As for `COc1ccc(OC)c2c1CCN(C)C2Cc1cccc2ccccc12` (stereo not given), the growth inhibition in experiment [1] is 79% (active); in experiment [4], 91% (active). For the same compound, the inhibition was 13% in experiment [2] and 7% in experiment [3]. In addition, the result in experiment [5], in experiment [6], in experiment [7] and in experiment [8] was inactive.
As for `Cc1cc(N(C)C)nc(Nc2ccc(NC(=O)c3ccc(F)cc3)cc2)n1`, the growth inhibition in experiment [1] is 21%; in experiment [4], 100% (active). The figures for the inhibition in experiment [2] and in experiment [3] were 8% and -3%, respectively. Further, the outcome in experiment [5], in experiment [6], in experiment [7] and in experiment [8] was inactive.
With `Cc1nc2ccc(-c3nc4ccc(N)cc4[nH]3)cc2[nH]1`, the growth inhibition is 80% (active) in experiment [1] and 94% (active) in experiment [4]. Further, the results for the inhibition in experiment [2] and in experiment [3] were 6% and -5%, respectively. Moreover, the result in experiment [5], in experiment [6], in experiment [7] and in experiment [8] was inactive.
`Cc1cc(N[C@@H](CC(C)C)C(=O)Nc2ccccc2)nc(NCC2CCCCC2)n1`: the growth inhibition in experiment [1] was 95% (active); in experiment [4], 101% (active). For the same compound, the inhibition in experiment [2] is 8%; in experiment [3], 1%. The result in experiment [5], in experiment [6], in experiment [7] and in experiment [8] was inactive.
Consider `COc1cc(OCCCN(C)Cc2ccc(OC)c(OC)c2)ccc1NC(=O)c1cccc2c(=O)c3cccc(F)c3[nH]c12`, for which the growth inhibition in experiment [1] is 62% (active); in experiment [4] it was 94% (active). The inhibition is 10% in experiment [2] and -5% in experiment [3]. For the same compound, the result in experiment [5], in experiment [6], in experiment [7] and in experiment [8] was inactive.
Turning to `Cc1cc(Nc2cccc(C(F)(F)F)c2)nc2ccc(NC(=O)c3ccc(=O)[nH]c3)cc12`, the values for the growth inhibition in experiment [1] and in experiment [4] were 60% (active) and 101% (active), respectively. Also, the inhibition was 21% in experiment [2] and 0% in experiment [3]. In addition, the result in experiment [5], in experiment [6], in experiment [7] and in experiment [8] was inactive.
Turning to `CN(c1ccc(NC(=O)c2cccc(F)c2)cc1)C1CCCN(Cc2cccc(O)c2)C1` (stereo not given), the values for the growth inhibition in experiment [1] and in experiment [4] were 2% and 85% (active), respectively. In addition, the inhibition in experiment [2] was 13%; in experiment [3], -3%. In addition, the result in experiment [5], in experiment [6], in experiment [7] and in experiment [8] was inactive.
Take `CC(C)C(NC(=O)c1c(F)cccc1F)C(=O)Nc1ccc(Cc2nc3ccccc3s2)cc1` (stereo not given): the growth inhibition in experiment [1] is 55% (active); in experiment [4], 86% (active). For the same compound, the inhibition in experiment [2] was 0%; in experiment [3], 6%. The result in experiment [5], in experiment [6], in experiment [7] and in experiment [8] was inactive.
For `COc1cccc2c(NCCNc3ccnc4c(OC)cccc34)ccnc12`, the growth inhibition in experiment [1] is 86% (active); in experiment [4], 93% (active). Further, the inhibition was 11% in experiment [2] and 0% in experiment [3]. Further, the outcome in experiment [5], in experiment [6], in experiment [7] and in experiment [8] was inactive.
`CN(C)c1ccc(CN2CCC(CNC(=O)c3cc(-c4cccc(F)c4)cs3)C2)cc1` (stereo not given): the growth inhibition is 13% in experiment [1] and 96% (active) in experiment [4]. Besides, the results for the inhibition in experiment [2] and in experiment [3] were 48% and 0%, respectively. Moreover, the result in experiment [5], in experiment [6], in experiment [7] and in experiment [8] was inactive.
With `CCOc1ccc2nc(C)cc(NN=Cc3ccc(Cl)cc3)c2c1`, the growth inhibition in experiment [1] and in experiment [4] was 100% (active) throughout. In addition, the inhibition in experiment [2] is 0%; in experiment [3] it was 5%. Besides, the result in experiment [5], in experiment [6], in experiment [7] and in experiment [8] was inactive.
`NC1=NC2(CCCCC2)N(Cc2ccc(Cl)c(Cl)c2)C(N)=N1`: the growth inhibition in experiment [1] is 76% (active); in experiment [4], 86% (active). Also, the inhibition in experiment [2] was 22%; in experiment [3], -3%. The outcome in experiment [5], in experiment [6], in experiment [7] and in experiment [8] was inactive.
For the compound `COc1cc(CN2CCC(NC(=O)[C@H](Cc3ccccc3)NC(=O)Nc3ccc(Oc4ccccc4)cc3)C2)ccc1O` (stereo not given in full), the figures for the growth inhibition in experiment [1] and in experiment [4] were -2% and 92% (active), respectively. In addition, the inhibition was 10% in experiment [2] and 6% in experiment [3]. The outcome in experiment [5], in experiment [6], in experiment [7] and in experiment [8] was inactive.
Consider `O=C(NCc1cccc(F)c1)Nc1ccc(-c2cccc(-c3nc4ccc(F)cc4[nH]3)c2)cc1`, for which the figures for the growth inhibition in experiment [1] and in experiment [4] were 2% and 88% (active), respectively. Besides, the inhibition was 31% in experiment [2] and 7% in experiment [3]. Moreover, the result in experiment [5], in experiment [6], in experiment [7] and in experiment [8] was inactive.
In the case of `C[C@H](Cc1ccc(C(=O)OCCOC(=O)c2ccc(C[C@@H](C)NC[C@H](O)c3cccc(C(F)(F)F)c3)cc2)cc1)NC[C@H](O)c1cccc(C(F)(F)F)c1`, the growth inhibition is 86% (active) in experiment [1] and 98% (active) in experiment [4]. The inhibition in experiment [2] is 10%; in experiment [3], -4%. Further, the result in experiment [5], in experiment [6], in experiment [7] and in experiment [8] was inactive.
